CHX counter = counter-screen hit for Shiga toxin inhibitors, cycloheximide | cell reporter, cycloheximide protein synthesis inhibition counterscreen | max response, % | 300,000 tested, 12% active; in the data active means max response mostly above about 13%, no sharp cut-off; inactive means mostly below about 14%; further: read at 38.3 µM for the half of the compounds with a filed dose
Shiga inhibitor = Shiga toxin inhibition; inhibition, % at 38.7 µM; Vero cells, Shiga toxin protein synthesis inhibition reporter; 290,000 tested, 9.2% active; AID 2315; in the data active means inhibition mostly above about 28%, no sharp cut-off; inactive means mostly below about 43%
Pf growth 96h = P. falciparum growth inhibition at 96 hour, primary screen for plastid delayed-death inhibitors; 320,000 tested, 6.9% active; Potency, µM (top dose mostly 28.7 µM), usual class: inhibitors; AID 504834; P. falciparum luciferase reporter growth, 96 h
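Readout is luminescence from an integrated firefly luciferase in P. falciparum. Red cells, 2% hematocrit and 0.05% parasitemia final, were cultured with compound through two parasite generations (96 hours) at 37 C, 5% CO2.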
SARS PLP yeast = SARS-CoV PLP inhibition in yeast. Potency, µM (top dose mostly 32.9 µM), actives largely listed as activators. AID 485353. 330,000 tested, 0.19% active. S. cerevisiae expressing SARS-CoV PLpro, growth rescue; calls by dose curve; further: nearly all actives have a fitted effect of over 55% in size
Pf growth 48h = P. falciparum growth inhibition at 48 hours (one generation) | P. falciparum luciferase growth in erythrocytes, 48 h | Potency, µM (doses to about 28.7 µM), most hits filed as inhibitors | 310,000 tested, 5.9% active
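Luciferase-expressing P. falciparum in infected erythrocytes (2% hematocrit, 0.1% parasitemia final) in RPMI 1640/0.5% Albumax were exposed to compound for 48 hours at 37 C, 5% CO2; growth read as luminescence.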
NS1 function inh = blocks influenza NS1 protein function. Potency, µM (series often up to 46.1 µM). 270,000 tested, 0.4% active; calls by dose curve; further: actives are rising curves; nearly all actives have a fitted effect of over 50% in size
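Read-out: OD600 growth recovery of NS1-expressing budding yeast. Cells grown overnight at 30C in -URA glucose medium, washed, resuspended and diluted 1:100 in 2% galactose assay medium, pH 6.0. Same strain lacking NS1 served as positive control.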
Each line names hits and unclear results; the compound was inactive in the other large screens. Compounds with a hit are over-represented: about 21% of the library has one in this group of screens. Unless noted, the call rests on the fitted dose curve; in most records, active means well fitted inhibition curve with a large enough effect; inconclusive means small, poorly fitted or top-dose-only effect, or another doubt; inactive means no such curve, though single readings can be large or run the other way.

Cc1cc(/C=N\NC(=O)c2cccs2)c(C)n1-c1ccc2ncccc2c1	CHX counter 40, Shiga inhibitor 135
CCCCCc1nc2c(=O)[nH]c3ccccc3c2o1	Pf growth 96h 5.22µM, Pf growth 48h inconclusive
CCOc1ccc(OCCC(=O)OCC(=O)N2CCN(c3ccc(OC)cc3)CC2)cc1	none (no result: CHX counter, Shiga inhibitor, NS1 function inh)
FC(F)(F)C(F)(F)c1nnc2ccc(-n3ccnc3)nn12	Pf growth 96h inconclusive (no result: NS1 function inh)
CC1CN(S(=O)(=O)c2cccc(C(=O)N(CCc3ccccc3)Cc3ccccc3)c2)CC(C)O1 (stereo not given)	Pf growth 96h inconclusive, Pf growth 48h 2.9µM (no result: CHX counter, Shiga inhibitor, NS1 function inh)
Nn1c(Nc2ccccc2)nc2sc3c(c2c1=O)CCC3	CHX counter 26, Shiga inhibitor 86
Cc1c(NC(=O)c2ncn[nH]2)cccc1-c1nc2ccccc2s1	none
CCCn1cc(CN2CCCC(C(=O)c3cccc(OC(C)C)c3)C2)c(C)n1 (stereo not given)	Pf growth 48h inconclusive
O=Cc1cc(N=Nc2cccc(C(=O)O)c2)ccc1O	CHX counter 39, Shiga inhibitor 76 (no result: NS1 function inh)
COc1ccc(/C=C/C(=O)OCC(=O)NCCC2=CCCCC2)cc1S(=O)(=O)N1CCOCC1	none (no result: NS1 function inh)
CCNN	none (no result: Pf growth 96h, SARS PLP yeast, Pf growth 48h, NS1 function inh)
COc1ccc(-n2c(C)cc(/C=C3/SC(=S)N(C)C3=O)c2C)cc1	Pf growth 96h 0.329µM
Cc1ccc(Nc2nc(-c3ccccc3)cs2)nc1	CHX counter 27
O=C1C(=O)N(CCS(=O)(=O)c2ccccc2)c2ccc(F)cc21	Pf growth 96h 9.28µM, Pf growth 48h inconclusive
C=CCNc1nc2c3ccccc3n(C(C)=O)c2s1	Shiga inhibitor 128.9, Pf growth 96h inconclusive, Pf growth 48h inconclusive
CC(C)Oc1cccc(C(=O)Nc2ncn[nH]2)c1	Pf growth 96h inconclusive
C/C(=N\NC(=O)c1cccc(S(=O)(=O)N2CCOCC2)c1)c1ccc(O)cc1	Pf growth 96h 0.59µM (no result: CHX counter, Shiga inhibitor, NS1 function inh)
CCCN1C(=O)SC(CC(=O)Nc2ccc(C)cc2)C1=O (stereo not given)	Pf growth 96h inconclusive, SARS PLP yeast 11µM
O=C(Nc1ccc(Br)cc1)c1cccc(-n2cnnn2)c1	Pf growth 96h inconclusive (no result: SARS PLP yeast)
O=C(NCC1CCCO1)C(=Cc1cccc([N+](=O)[O-])c1)C(=O)NCC1CCCO1 (stereo not given)	Pf growth 96h 13µM, Pf growth 48h inconclusive
CCCn1c(=O)c(C(=O)NCCc2ccc(Cl)cc2)c(O)c2ccccc21	none
CN1CCN(c2ccc(NC(=S)NC(=O)/C=C/c3ccco3)cc2)CC1	CHX counter 44, Shiga inhibitor 106, Pf growth 48h inconclusive, NS1 function inh inconclusive
COc1ccc2[nH]c3c(=O)n4c(nc3c2c1)SCCC4	CHX counter 25 (no result: NS1 function inh)
Cn1nc(C(=O)N2CCCc3ccccc32)c2ccccc2c1=O	none (no result: NS1 function inh)
Cc1cccc(Nc2nnc(-c3ccc(C(=O)N4C[C@H]5C[C@H](C4)c4cccc(=O)n4C5)cc3)c3ccccc23)c1	Pf growth 96h 3.7µM, Pf growth 48h inconclusive
COc1ccccc1CNn1c(-c2cccc(C)c2)nc2ccccc2c1=O	Pf growth 96h 12µM (no result: Pf growth 48h)
Clc1ccc(Sc2cc(Cl)c(Cl)cc2Cl)cc1	none (no result: Pf growth 96h, SARS PLP yeast, Pf growth 48h, NS1 function inh)
CC1=C2C3OC(=O)C(C)[C@@H]3CC[C@](C)(O)C2C2C3C4C5(C12)[C@H]1OC(=O)[C@@H](C)C1CC[C@]4(C)O[C@]5(C)[C@@H]3O (stereo not given in full)	none
O=C(NCC(O)c1ccc([N+](=O)[O-])cc1)C1=COCCO1 (stereo not given)	none (no result: CHX counter, Shiga inhibitor, Pf growth 96h, Pf growth 48h, NS1 function inh)
CN(CC(=O)NC1CCCCCC1)S(=O)(=O)c1ccc(F)cc1	none
COc1ccc2nc(/C(C#N)=C\c3ccc(C(=O)O)cc3)[nH]c2c1	none (no result: NS1 function inh)
CCOc1cc(CNn2cnnc2)cc(Br)c1OCC(=O)NC(C)(C)C	Pf growth 96h inconclusive
O=C(Nc1ccc2nc(-c3ccco3)c(-c3ccco3)nc2c1)N1CCCCCC1	Pf growth 48h inconclusive, NS1 function inh inconclusive
O=C(Nc1ccccc1)c1nc2ccccc2s1	CHX counter 48.0, Shiga inhibitor 89.2
Cc1ncsc1CCOC(=O)c1ccccc1	CHX counter 37.7, Shiga inhibitor 58.0
CCN(CC)CC(=O)Nc1ccc(Oc2ccc(NC(=O)CN(CC)CC)cc2)cc1	Pf growth 48h inconclusive
Cc1ccc(C(=O)O/N=C/c2ccc(N(C)C)cc2)cc1	none
O=C(Cc1ccc(N(CCCl)CCCl)cc1)NC(Cc1ccc(Cl)cc1)C(=O)O (stereo not given)	none
CCOC(=O)CN1C(=O)C(C)(C)Oc2ccc(C(=O)Nc3ccccc3)cc21	CHX counter 13, Pf growth 96h inconclusive, Pf growth 48h inconclusive, NS1 function inh inconclusive
Cc1ccc(C(NC(=O)NN2CCN(C)CC2)C(Cl)Cl)cc1F (stereo not given)	CHX counter 32, Shiga inhibitor 79
CC(C)N(C(=O)Cn1cc(S(=O)(=O)CC(=O)NCc2ccc(F)cc2)c2ccccc21)C(C)C	Pf growth 96h inconclusive, SARS PLP yeast inconclusive, Pf growth 48h inconclusive
COc1cc(C(=O)NCc2nnc(SCC(=O)NCCc3ccccc3)o2)cc(OC)c1OC	none
COC(=O)c1ccc(/C=C(/NC(=O)c2ccccc2)C(=O)N2CCOCC2)cc1	none
Cc1ccc(CS(=O)Cc2ccc(C(=O)NCc3ccc4c(c3)OCO4)o2)cc1 (stereo not given)	Pf growth 96h 13µM
CCOC(=O)c1sc(Nc2nc(C)cc(C)n2)nc1C	Pf growth 96h inconclusive, Pf growth 48h inconclusive
Cn1c(CCCCCN)nc2ccccc21	Pf growth 96h 10µM, Pf growth 48h inconclusive
Nc1cc(=O)[nH]c(SCC(=O)Nc2ccccc2Sc2ccccc2)n1	Pf growth 96h inconclusive, Pf growth 48h inconclusive (no result: NS1 function inh)
O=C(O)/C=C\c1ccc[c]([Sb])c1	none (no result: CHX counter, Shiga inhibitor, Pf growth 96h, SARS PLP yeast, Pf growth 48h)
Cc1cc(C(=O)Nc2ccccc2C(=O)O)ccc1NC(=O)COc1cccc(C)c1C	Pf growth 96h inconclusive
COc1ccc(C[C@H]2CN3C(=NC[C@@H]3C(C)C)N2CCNC(=O)c2ccc(C)c(Br)c2)cc1	Pf growth 96h 2.1µM, Pf growth 48h inconclusive
Cc1cccc(NC(=O)NCCCCc2ccccc2)c1	Shiga inhibitor 23.4, Pf growth 96h inconclusive, Pf growth 48h inconclusive
O=C(O)CCC(=O)Nc1ccccc1C(=O)NC1CCCCC1	none
COc1ccc(/C=C2\CCCc3c2nc2ccccc2c3C(=O)OCC(=O)c2c(N)n(C)c(=O)n(C)c2=O)cc1	Pf growth 96h 4.1µM, Pf growth 48h inconclusive, NS1 function inh inconclusive
CCCCNCCCOc1ccc(C)cc1Br	Pf growth 96h 2.3µM, Pf growth 48h inconclusive
CSc1nnc(-c2cccs2)n1C	none
COc1ccc(NC(=O)CC2SC3=NCCN3C2=O)cc1 (stereo not given)	none
COc1cccc(CNS(=O)(=O)c2ccc3c(c2)N(C(C)=O)CCO3)c1	Pf growth 96h inconclusive
COc1ccc(N2C(=O)c3ccccc3NC2c2ccc(OC)c(Cn3nnc4ccccc43)c2)cc1 (stereo not given)	CHX counter 21, Pf growth 96h 9.3µM, Pf growth 48h 12µM
